We go through 85 compounds from PubChem BioAssay AID588549 (Broad Institute, 2011).

Out of some 360,000 compounds screened, about 780 (0.22%) were called active. No stated cut-off is given here; in the data, active means inhibition above about 8.5% (passing the limit was not always enough); inconclusive means no clear call, values can overlap the other calls. What follows is part of a selection rich in actives, with near analogues and random picks from the rest.

The assay has as its system Mycobacterium tuberculosis FadD28 fatty-acid-AMP ligase. As to the kind of experiment: inhibitors of FadD28 bisubstrate probe binding, primary screen, biochemical, fluorescence polarization, single point (AID 588549). The conditions noted are these: at 12.5 µM, hits give high values.
Take `CC(=O)N1CCN(S(=O)(=O)c2ccc(C)c([N+](=O)[O-])c2)C1C(C)C` (stereo not given): the inhibition is -3.8% (inactive).

Consider `CC/C(=N\NC(=O)c1ccccc1O)c1c(O)n(Cc2ccccc2)c(=O)[nH]c1=O`, for which the inhibition was 17.8% (active). To `CC(C)(O)C#Cc1ccc(CNC[C@H]2O[C@@H](n3cnc4c(=O)[nH]c(N)nc43)[C@H](O)[C@@H]2O)s1` belongs -0.925% (inactive); to `CCN(CC)C(CNC(=O)CSc1nnnn1-c1cccc(F)c1)c1ccco1` (stereo not given), -0.979% (inactive). As for `O=C(Nc1ccc(N2CCOCC2)c(Cl)c1)c1ccc(S(=O)(=O)N2CCOCC2)cc1`, the inhibition is -1.1% (inactive). Take `Cc1ccc(C(c2sc3nc(C)nn3c2O)N2CCN(c3ccc(F)cc3)CC2)cc1` (stereo not given): the inhibition is -3.79% (inactive). Regarding `Cc1cccc(C)c1NC(=O)CS(=O)CC(=O)N1CCN(c2ccccc2)CC1` (stereo not given), the inhibition is 0.692% (inactive). To `O=C1c2ccccc2C(=O)N1c1ccccc1S(=O)C(F)(F)F` (stereo not given) belongs -3.78% (inactive); to `Cc1nn(Cc2ccccc2)c(C)c1C(=O)N1CCN(CC(=O)Nc2ccccc2Cl)CC1`, -3.56% (inactive). For `CS(=O)(=O)N(Cc1ccccc1)c1ccc(C(=O)NN=C2CCCCCC2)cc1`, the inhibition was -7.2% (inactive).

As for `O=C(O)C(c1ccccc1)N1C(=O)/C(=C\c2ccc(-c3cccc(Cl)c3)o2)SC1=S` (stereo not given), the inhibition was 13% (active). On to `COc1ccc(C(=O)NCC2CCCCC2)cc1S(=O)(=O)N1CCCC1`, for which the inhibition was -0.215% (inactive). In the case of `Cc1sc2ncnc(SCC(=O)NC3CCS(=O)(=O)C3)c2c1C` (stereo not given), the inhibition was -1.04% (inactive). `COc1ccc(SCc2noc(C(=O)NCC3CCCO3)c2C(=O)O)cc1` (stereo not given): the inhibition was 0.0895% (inactive). As to `Cc1ccc(/C([O-])=C(/C(=S)NCc2ccco2)[n+]2ccccc2)cc1[N+](=O)[O-]`, the inhibition was 1.32% (inactive). Turning to `N[C@@H](Cc1ccccc1)C(=O)N1CCC(C(=O)NCC(=O)Nc2ccc(F)cc2)CC1`, the inhibition is 0.565% (inactive).

Turning to `COc1cc(O)c2c(=O)c3c(O)c(O)ccc3oc2c1OC`, the inhibition is -0.783% (inactive). Consider `O=C(COC(=O)c1cccc(Cl)c1)NC(=O)NCc1ccccc1`, for which the inhibition is -1.95% (inactive).

Turning to `CCN(CC(=O)NCc1ccc(F)cc1)S(=O)(=O)c1ccc(Cl)s1`, the inhibition is -3.08% (inactive). The figure for `O=C(Nc1cc(=O)[nH]c2ncnn12)c1ccccc1Cl` is 0.264% (inactive); for `CCNC(=O)NC(=O)C(C)OC(=O)C1CCN(S(=O)(=O)c2ccccc2F)CC1` (stereo not given) it is -0.363% (inactive); for `Cc1ccccc1-c1csc(C(O)c2cccc(Cl)c2)n1` (stereo not given) it is -5.7% (inactive). `C[C@H]([C@@H](O)[C@@H](O)[C@@H](C)C(C)(C)C)[C@H]1CC[C@H]2C3CC[C@H]4C[C@H](OS(=O)(=O)O)[C@@H](OS(=O)(=O)O)C[C@]4(C)[C@H]3CC[C@]12C` (stereo not given in full): the inhibition was -4.53% (inactive). To `N#C/C(=C/c1ccc(N2CCCCC2)o1)C(=O)NCCc1c[nH]c2ccccc12` belongs -1.59% (inactive); to `Cc1c(C(=O)CN2CCOCC2)[nH]c2ccccc12`, -2.15% (inactive); to `Cc1cc(-c2ccc(C)c(S(=O)(=O)Nc3ccc(S(N)(=O)=O)cc3)c2)on1`, 14.4% (active).

Turning to `CCCCN1C(=O)C(CC(=O)NCc2cccs2)CC(C(=O)N2CCOCC2)=C1C` (stereo not given), the inhibition was -1.02% (inactive). On to `OC1CN=C2Sc3ccccc3N2C1` (stereo not given), for which the inhibition is -1.93% (inactive). For `COc1ccccc1CNC(=O)c1ccc(Cl)c(S(=O)(=O)N2CCCC2)c1`, the inhibition is 1.35% (inactive). With `CC(C)CCN1NC2(CCC(C)CC2)NC1=S` (stereo not given), the inhibition is -3.86% (inactive). Consider `Oc1c(Cl)cc(Cl)c(Cl)c1Cc1c(O)c(Cl)cc(Cl)c1Cl`, for which the inhibition was 65.8% (active).

Consider `CC(=O)c1c(N2CCN(c3ccc(F)cc3)CC2)nc(=S)n(-c2ccccc2)c1C`, for which the inhibition is -1.67% (inactive). On to `CCOC(=O)c1ccccc1N1C(=O)C2Sc3[nH]c(=O)sc3C(/C=C/c3ccccc3)C2C1=O` (stereo not given), for which the inhibition is 0.286% (inactive). Regarding `CCCC(=O)Nc1ccc2c(c1)nc1n2CCSC1`, the inhibition is -0.77% (inactive). As for `COc1ccc(CCNC(=S)NC(=O)/C=C/c2ccc(C)cc2)cc1OC`, the inhibition was -0.381% (inactive). Consider `Nc1cc(C(=O)N2CCN(c3ccccc3Cl)CC2)ccc1N1CC2CC(C1)c1cccc(=O)n1C2` (stereo not given), for which the inhibition is 0.263% (inactive). Consider `C=CCSc1ccc(S(=O)(=O)N2CCN(C)CC2)cn1`, for which the inhibition was -0.339% (inactive). Turning to `CC12CCC(=O)N1C(C(=O)Nc1ccc(F)c(F)c1F)CS2` (stereo not given), the inhibition was -2.85% (inactive). The figure for `CCOCN(C(=O)Cn1c(C(C)O)nc2ccccc21)c1c(C)cccc1CC` (stereo not given) is -5.11% (inactive); for `CC1=CC2=NC(=O)CC(C)(C(=O)N(CC(=O)NC(C)(C)C)Cc3ccccc3)N2C=C1` (stereo not given) it is 0.336% (inactive); for `C/C(=N\Nc1cccc(C(=O)O)c1)c1ccc2c(c1)Nc1ccccc1S2` it is 13.8% (active). Consider `CC(C)Cc1nn2c(=O)cc(O)nc2s1`, for which the inhibition was 0.338% (inactive). The figure for `COCCN(CCOC)c1nc(N)c2c(N)nc3c(c2c1C#N)CC(=O)N3Cc1ccc(Cl)cc1` is 39.6% (active). The figure for `CCCNC(=O)c1cc(C2CCCCN2C(=O)OC)on1` (stereo not given) is -0.481% (inactive); for `COc1ccc(S(=O)(=O)NC(=O)C2(C)CCN2C(=O)COc2ccc(Cl)cc2)cc1` (stereo not given) it is -5.43% (inactive). Turning to `COc1cc(CCC(=O)N2CCN(c3ccccc3Cl)CC2)cc(OC)c1OC`, the inhibition is 67.4% (active). The figure for `CS/C(=C\[N+](=O)[O-])Nc1ccc(C)cc1` is 2.23% (inactive); for `CCCC1C(c2ccccc2)C(C#N)(C#N)C2(C#N)CC1(N)NC2=O` (stereo not given) it is -0.503% (inactive); for `Cc1ccc(NC(=O)C(c2ccccc2)N2CCN(C(=O)c3ccco3)CC2)cc1` (stereo not given) it is -0.809% (inactive).

Take `COc1cccc2c(C)c(C(=O)O)[nH]c12`: the inhibition is 15.1% (active). Consider `C=C1c2c(Cl)ccc(O)c2C(O)=C2C(=O)[C@]3(O)C(O)=C(C(N)=O)C(=O)[C@@H](N(C)C)[C@@H]3[C@@H](O)C12` (stereo not given in full), for which the inhibition was 11.1% (active). On to `CC(=O)Nc1ccc(S(=O)(=O)NCCC(=O)N2CCN(c3ccccc3Cl)CC2)cc1`, for which the inhibition is -0.39% (inactive). With `O=C(Cc1ccc([N+](=O)[O-])cc1)NCCS(=O)(=O)N1CCN(c2ccccc2)CC1`, the inhibition is -0.717% (inactive). To `CCOc1c(Br)cc(/C=C2\C(=O)N(CCC#N)N=C2C)cc1OC` belongs -4.34% (inactive); to `O=C(Nc1cccc(-c2cccc(Cl)c2)c1)C1CCN(C2CCC2)CC1`, -25.6% (inactive); to `COc1cc2c(C(=O)O)c(C)n(C)c2c2ccccc12`, 2.25% (inactive). For `COCCN(C(=O)c1ccccc1F)c1c(N)n(Cc2ccccc2)c(=O)[nH]c1=O`, the inhibition is -1.47% (inactive). On to `COc1ccccc1C(=O)NC(=S)NC12CC3CC(CC(C3)C1)C2`, for which the inhibition was -0.832% (inactive). For `CC(C(=O)Nc1ccc(F)c(F)c1F)N1CCCCCC1` (stereo not given), the inhibition is -6.4% (inactive). In the case of `Cc1nn(C)c(Cl)c1CN1CCC(n2nccc2NC(=O)C2CCCC2)CC1`, the inhibition is 1.24% (inactive).

`CCOc1ccc(CCNC(=O)CN2C(=O)NC3(CCc4ccccc43)C2=O)cc1OCC` (stereo not given): the inhibition is -4.62% (inactive). Turning to `Cc1cccc(CN2CCN(C3CN(Cc4ccccc4)S(=O)(=O)C3)CC2)c1` (stereo not given), the inhibition was -1.16% (inactive).

`COc1ccccc1CCCNC(=O)C1CCC(=O)N(CCN2CCOCC2)C1` (stereo not given): the inhibition is -0.246% (inactive). As to `COc1ccc(C(=O)NCc2ccc(C)cc2)cc1S(=O)(=O)N1CCCC1`, the inhibition was 28% (active). As for `CCOC(=O)C(CC)/C(C)=N\NC(=O)c1cccc(C)c1` (stereo not given), the inhibition is -0.964% (inactive).

On to `CC1(C)CC(=O)C=C(NCc2ccncc2)C1`, for which the inhibition is 1.4% (inactive). `O=C(CSc1nc2ccccc2o1)N1CCN(c2ccc(Cl)cc2)CC1`: the inhibition is 1.06% (inactive). `COc1ccccc1OCCC(=O)OCC(=O)NCc1ccccc1`: the inhibition is -1.13% (inactive).

For the compound `Cc1ccc(NC(=O)CN2C(=O)NC(C)(c3ccc(Cl)cc3)C2=O)c(Br)c1` (stereo not given), the inhibition is -1.17% (inactive). Turning to `O=C1Nc2cc(Cl)c(Cl)cc2N(O)N1c1cc(Cl)cc(Cl)c1`, the inhibition is -1.95% (inactive).

Turning to `COc1ccc(/C=C/CN2CCCC(C(=O)c3cc(F)ccc3F)C2)cc1` (stereo not given), the inhibition was -1.96% (inactive). Consider `COc1cccc2c(O)cc(=O)n(C)c12`, for which the inhibition was -3.24% (inactive). Take `CCOc1ccc(CN(C)C(=O)c2ccc(=O)[nH]c2)cc1`: the inhibition was -0.407% (inactive).

In the case of `COc1cccc(C2CC(c3cccs3)=NN2C(=O)CSC2=NCCS2)c1OC` (stereo not given), the inhibition was -1.77% (inactive). Regarding `Cc1ccc(N2CCN(S(=O)(=O)N(C)C)CC2)cc1Cl`, the inhibition is 0.0335% (inactive). Turning to `O=C(Cn1c2[n+](c3ccc(C(F)(F)F)cc31)CCCCC2)Nc1c(F)cccc1F`, the inhibition is 4.18% (inactive). On to `O=C(COC(=O)CNS(=O)(=O)c1ccc(F)c(F)c1F)NC1CCCC1`, for which the inhibition is -2.7% (inactive). With `CC(C)CC(=O)Nc1nnc(S(=O)(=O)N(C)c2ccc(Cl)cc2)s1`, the inhibition was 19.6% (active). In the case of `CCS(=O)(=O)Nc1ccc(C2=NN(S(=O)(=O)c3ccc(F)cc3)C(c3ccco3)C2)cc1` (stereo not given), the inhibition is -3.77% (inactive). In the case of `COc1cc(-c2nnn(CC(=O)NCc3ccccc3)n2)cc(OC)c1OC`, the inhibition was 0.0025% (inactive). With `Cc1cc(OCCCC(=O)Nc2cc(S(=O)(=O)N3CCOCC3)ccc2N2CCOCC2)ccc1Cl`, the inhibition was 0.172% (inactive). Regarding `COc1ccc(C(=O)NCC2CCCO2)cc1S(=O)(=O)NCc1ccc(Cl)cc1` (stereo not given), the inhibition was -1.14% (inactive). As for `O=c1/c(=C/c2ccc(CNS(=O)(=O)c3ccccc3)o2)sc2n1CCN=2`, the inhibition was -4.15% (inactive).

Regarding `Cc1ccc(-c2csc(NCCc3nc4cc(Cl)c(Cl)cc4n3CCOCCO)n2)cc1`, the inhibition was -0.743% (inactive). Take `COc1ccc(C(=O)NCc2ccc(Cl)cc2)cc1S(=O)(=O)N1CCCC1`: the inhibition is 39.8% (active).

By inhibition is commonly meant the drop in the measured response relative to a control, in per cent.
